Assay outcomes: PubChem, Broad Institute
The entries come from a sample that favours hits as a whole.
DUX4 inh – blocks DUX4-driven transcriptional activation | activity change, negative = inhibition, % (test concentration not listed) | actives 0.8% (n = 37,000) | AID 1224904 | 293T-iDUX4 ZSCAN4-Gaussia luciferase reporter, 24 h; active compounds read low;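 active = mean inhibition of at least 10% in the main channel, exceeding the control channel by a set limit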;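 also: 0% = median of neutral control wells and -100% = median of positive control wells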
An asterisk follows results filed as active; ! = not active in a repeat.

SMILES	DUX4 inh
O=C(Nc1ccccc1)[C@H]1[C@H](CO)[C@H]2Cn3c(cccc3=O)[C@H]2N1C(=O)C1CCC1	12.2
C[C@H](CO)N1C[C@H](C)[C@H](CN(C)Cc2ccc(-c3ccccc3)cc2)OCc2ccccc2-c2ccccc2C1=O	-6.8
C[C@H]1CN([C@@H](C)CO)C(=O)c2c(c3ccccc3n2C)-c2ccccc2CO[C@H]1CN(C)Cc1cccc(C(=O)O)c1	-1.8
Cc1noc(C)c1NC(=O)NCC[C@H]1CC[C@@H](NC(=O)Cc2cccnc2)[C@H](CO)O1	-3.3
CNC(=O)C[C@H]1CC[C@@H]2[C@@H](COc3ccc(NS(=O)(=O)c4ccc(F)cc4)cc3C(=O)N2C)O1	-1.4
CC(C)[C@@H]1CC=CC[C@H](C)Oc2ccccc2C(=O)N(C)[C@@H](Cc2ccccc2)C(=O)N1 (mixture of isomers)	0.4
C/C=C/c1cccc(-c2nc(C(=O)NC3CCC3)cc3c2[C@@H](CCO)N([S@](=O)C(C)(C)C)C3)c1	-5.7
O=C(C1CCOCC1)N1CC(=O)N2[C@@H](CO)[C@@H](c3ccc(C#CC4CCCCC4)cc3)[C@@H]2C1	-1.3
CS(=O)(=O)N1CCCCN2[C@H](CO)[C@@H](c3ccc(-c4cccc(C#N)c4)cc3)[C@H]2C1	2.5
COc1cccc(-c2ccc(C3[C@@H]4CN(S(=O)(=O)Cc5ccccc5)C[C@H]3N4)cc2)c1 (some centres undefined)	-21.8*
COCCNC(=O)C[C@@H]1C[C@@H]2c3cc(NC(=O)c4cccnc4)ccc3O[C@@H]2[C@@H](CO)O1	7.8
CC(C)(O)C#Cc1ccc([C@H]2[C@@H](CO)N3CCCCN(Cc4ccccc4F)C[C@@H]23)cc1	19.0
O=C(C[C@H]1C[C@H]2c3cc(NC(=O)Cc4ccncc4)ccc3O[C@H]2[C@H](CO)O1)NCc1cc(F)ccc1F	-35.8*
COc1ccc(S(=O)(=O)N2[C@@H]3CNC[C@H]2C3c2ccc(-c3ccccc3F)cc2)cc1 (some centres undefined)	4.0
C[C@H]1CN([C@@H](C)CO)C(=O)c2c(c3ccccc3n2C)-c2ccccc2CO[C@H]1CN(C)Cc1ccc(O)cc1	5.3
CN1[C@@H]2Cn3c(ccc(-c4ccncc4)c3=O)[C@H]1[C@@H](C(=O)NCC1CCCCC1)[C@@H]2CO	5.0
C[C@H]1COCn2nncc2CC[C@H](C)C(=O)N1	-4.0
CN(C)CC(=O)Nc1ccc2c(c1)[C@@H]1C[C@@H](CC(=O)NC3CCCCC3)O[C@H](CO)[C@@H]1O2	4.6
CCCN1C[C@H](C)[C@H](OC)CN(C)C(=O)c2cc(NC(=O)c3cccc(OC)c3)ccc2OC[C@H]1C	2.0
O=C(C[C@@H]1CC[C@@H](NC(=O)CC2CC2)[C@@H](CO)O1)NCc1ccc(-c2ccccc2)cc1	9.1
Cc1ccccc1S(=O)(=O)N1CCCCN2[C@H](C1)[C@@H](c1ccc(-c3cccc(F)c3)cc1)[C@@H]2CO	7.5
O=C(C[C@H]1C[C@H]2c3cc(NC(=O)Cc4ccncc4)ccc3O[C@H]2[C@H](CO)O1)NCc1ccc(-c2ccccc2)cc1	-68.4*
O=S(=O)(c1ccccc1)N1CCCCN2[C@H](CO)[C@@H](c3ccc(-c4ccccc4)cc3)[C@@H]2C1	-5.3
CC=Cc1ccc2n(c1=O)C[C@@H]1[C@@H](CO)[C@H](C(=O)NCc3ccccc3F)N(CC)[C@H]21 (mixture of isomers)	-3.4
CO[C@@H]1CN(C)C(=O)c2ccc(NS(=O)(=O)c3ccccc3)cc2OC[C@@H](C)N(C(=O)NC(C)C)C[C@H]1C	2.2
SMILES	DUX4 inh
CC(=O)N1[C@@H]2CN(C(=O)c3ccccc3)c3ccccc3[C@@H]2[C@@H]1CO	-3.2
N#Cc1cccc(-c2ccc([C@@H]3[C@@H](CO)N4CCCCN(Cc5ccccc5F)C[C@H]34)cc2)c1	-33.3*
C[C@H]1CN([C@@H](C)CO)C(=O)c2cccc(NC(=O)Nc3ccc(C(F)(F)F)cc3)c2O[C@H]1CN(C)Cc1ccc2c(c1)OCO2	-2.3
COc1cccc(-c2ccc(C3[C@@H]4CN(S(=O)(=O)c5cn(C)cn5)C[C@H]3N4)cc2)c1 (some centres undefined)	-33.7*!
CCCNC(=O)Nc1ccc2c(c1)OC[C@H](C)N(CCC(F)(F)F)C[C@H](C)[C@H](OC)CN(C)C2=O	-6.2
OC[C@H]1Nc2ccc(-c3cccc(F)c3)cc2[C@H]2[C@@H]1CCN2Cc1ccc(F)cc1	-31.6*
N#C[C@@H]1[C@@H](c2ccc(-c3ccncc3)cc2)[C@@H](CO)N1C(=O)C1CCC1	-3.2
O=C(C[C@@H]1CC[C@@H]2[C@H](COC[C@H](O)CN2S(=O)(=O)c2ccc(Oc3ccccc3)cc2)O1)NC1CCC1	-4.8
C[C@@H]1CN([C@H](C)CO)C(=O)c2c(c3ccccc3n2C)-c2ccccc2CO[C@@H]1CN(C)S(=O)(=O)c1ccc(C(F)(F)F)cc1	-0.5
C[C@@H]1CN([C@@H](C)CO)C(=O)c2ccccc2-c2ccccc2CO[C@@H]1CN(C)Cc1ccc(C(F)(F)F)cc1	12.3
O=C(Nc1ccc(F)cc1)N1CCCCN2[C@H](C1)[C@H](c1ccc(C#CC3CC3)cc1)[C@@H]2CO	24.3
COCC#Cc1ccc([C@H]2[C@H]3CN(Cc4cccnc4)CCCCN3[C@H]2CO)cc1	29.3
C[C@@H]1CN([C@@H](C)CO)C(=O)c2ccccc2-c2ccccc2CO[C@@H]1CN(C)Cc1ccc(Cl)c(Cl)c1	-30.7*
CCCNC(=O)N1CC2(CN(C(=O)c3ccncc3)C2)c2c([nH]c3cc(OC)ccc23)[C@@H]1CO	14.5
Cc1ccccc1-c1ccc(C2[C@H]3CNC[C@@H]2N3S(=O)(=O)c2cccc(F)c2)cc1 (some centres undefined)	2.2
OC[C@H]1[C@H](c2ccccc2)C2(CN(Cc3ccccc3F)C2)N1Cc1ccccc1F	-34.6*
CC(C)(C)S(=O)N1Cc2cc(C(=O)O)nc(-c3cccc(C#CCC4CCCC4)c3)c2[C@H]1CCO (some centres undefined)	-8.6
CC(C)NC(=O)Nc1ccc2c(c1)C(=O)N([C@@H](C)CO)C[C@H](C)[C@@H](CN(C)C(=O)C1CCCCC1)OCCCC[C@H](C)O2	1.9
C/C=C/c1ccc(C2[C@H]3CNC[C@@H]2N3Cc2ccc3c(c2)OCO3)cc1 (some centres undefined)	8.5
CC(=O)N1CC(=O)N2[C@H](CO)[C@@H](c3ccc(-c4ccc(C#N)cc4)cc3)[C@H]2C1	13.7
COc1ccccc1CN1[C@H](CO)[C@H](c2ccccc2)C12CN(C(C)=O)C2	3.4
Cc1noc(C)c1NC(=O)Nc1ccc2c(c1)C(=O)N([C@@H](C)CO)C[C@@H](C)[C@@H](CN(C)C(=O)Cc1ccccc1)OCCCC[C@@H](C)O2	4.5
COc1ccc(-c2ccc(C3[C@H]4CNC[C@@H]3N4C(=O)Nc3ccc(C(F)(F)F)cc3)cc2)cc1 (some centres undefined)	16.1
C[C@@H]1CN([C@H](C)CO)C(=O)c2c(c3ccccc3n2C)-c2ccccc2CO[C@@H]1CN(C)Cc1ccc(C(F)(F)F)cc1	-43.0*
Cc1ccc(S(=O)(=O)N2[C@@H]3CNC[C@H]2C3c2ccc(-c3ccc(C#N)cc3)cc2)cc1 (some centres undefined)	17.1
